# Assay results as given in PubChem BioAssay (Tox21).
# Results filed as inconclusive are left out. Where a call stands in place of a potency, no number is given. Active and inactive are the calls of the source. Unless noted, calls come from the whole dose curve; as a rule, active = well fitted cell-killing curve with a large enough effect in the repeat runs; inconclusive = weak or mixed curves, or effect the other way; inactive = no such curve, though single readings can be large or run the other way.
# Biological target: Retinoic acid receptor RXR-alpha (Homo sapiens) (UniProt P19793)
# Sequence (P19793 whole entry, looked up): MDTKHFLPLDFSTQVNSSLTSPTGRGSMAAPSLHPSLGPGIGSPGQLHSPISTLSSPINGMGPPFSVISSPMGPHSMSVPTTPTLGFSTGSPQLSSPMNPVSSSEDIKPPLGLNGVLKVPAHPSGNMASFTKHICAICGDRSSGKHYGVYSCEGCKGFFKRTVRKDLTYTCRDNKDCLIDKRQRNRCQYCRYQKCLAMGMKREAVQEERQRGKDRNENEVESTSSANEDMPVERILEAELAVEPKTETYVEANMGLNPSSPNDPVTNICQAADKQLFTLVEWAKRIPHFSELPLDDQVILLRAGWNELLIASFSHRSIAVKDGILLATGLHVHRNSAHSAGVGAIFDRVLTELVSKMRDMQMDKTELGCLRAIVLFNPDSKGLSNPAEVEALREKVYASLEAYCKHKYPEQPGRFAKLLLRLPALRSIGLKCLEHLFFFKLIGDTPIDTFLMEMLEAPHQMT
# Assay: qHTS assay to identify small molecule agonists of the RXR signaling pathway (AID 1159527; calls by dose curve; note: nearly all actives have a fitted effect of over 35% in size)
# Conditions: HEK293T RXRa-UAS-bla, beta-lactamase ratio, 16 h; series mostly up to 76.8 µM
# Method in brief: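 Cells plated at 2,000/well, rested 5 hr at 37 C, pin-dosed with DMSO compound solutions, incubated 16 hr, then loaded with B/G FRET substrate for 2 hr at RT before dual-emission fluorescence reading.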
row,SMILES,Potency
1,N#CC(Br)Br,inactive
2,CCCCNC(=O)n1c(NC(=O)OC)nc2ccccc21,inactive
3,CCCCN(CC)c1c([N+](=O)[O-])cc(C(F)(F)F)cc1[N+](=O)[O-],inactive
4,C1=Cc2cccc3cccc1c23,inactive
5,Clc1nc(Cl)nc(Cl)n1,inactive
6,c1ccc(NNc2ccccc2)cc1,inactive
7,C=CC(=O)OCCO,inactive
8,c1ccc(N=Nc2ccccc2)cc1,inactive
9,CCCCC(CC)COC(=O)c1ccc(C(=O)OCC(CC)CCCC)c(C(=O)OCC(CC)CCCC)c1 (centres undefined),inactive
10,c1ccc(-c2cccc(-c3ccccc3)c2)cc1,inactive
11,CCN(CC)C(=O)SCc1ccc(Cl)cc1,inactive

# System: not listed separately
# Assay: qHTS assay to identify small molecule agonists of the RXR signaling pathway - cell viability counter screen (AID 1159529);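 note: HEK 293T cells carrying an RXR-alpha UAS beta-lactamase reporter; nearly all actives have a fitted effect of over 50% in size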
# Conditions: RXR-alpha-bla HEK293T viability, CellTiter-Glo, 16 h; series mostly up to 76.8 µM
# Method in brief: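 Steps: seed RXR-alpha-UAS-bla HEK 293T cells in assay medium containing 2% charcoal-stripped FBS; incubate 5 hr; add compounds in DMSO; incubate 16 hr at 37 C; after the bla read, add CellTiter-Glo and read luminescence at 30 min.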
row,SMILES,Potency
1,COc1ccc(C=O)cc1,inactive
2,CCN(N=O)C(N)=O,inactive
3,Cc1cc(C)cc(C)c1,inactive
4,CC(O)CCO (centres undefined),inactive
5,O=C(NC(=O)c1c(F)cccc1F)Nc1ccc(Cl)cc1,inactive
6,CCC(C)(c1ccc(O)cc1)c1ccc(O)cc1,inactive
7,CCCCN(CCCC)N=O,inactive
8,CC(C)(c1cc(Cl)c(O)c(Cl)c1)c1cc(Cl)c(O)c(Cl)c1,inactive
9,Nc1ccc(Cl)c(Cl)c1,inactive
10,CN(C)C(=O)Nc1ccc(Cl)cc1,inactive
11,Oc1cc(Cl)c(Cl)cc1Cl,inactive
12,C=CCN(CC=C)C(=O)C(Cl)Cl,inactive
13,Oc1ccc(-c2ccccc2)cc1,inactive
14,C=CCc1ccc(OC)cc1,inactive
15,COP(=S)(OC)Oc1cc(Cl)c(Cl)cc1Cl,inactive
16,CCOC(=O)C(C)OC(=O)c1cc(Oc2ccc(C(F)(F)F)cc2Cl)ccc1[N+](=O)[O-] (centres undefined),inactive
17,CC(C)(C)c1ccccc1O,inactive
18,CNC(=O)Oc1cccc2c1OC(C)(C)O2,inactive
19,c1nc[nH]n1,inactive

row,SMILES,Potency
1,O=C(O)C(F)(F)C(F)(F)C(F)(F)C(F)(F)C(F)(F)C(F)(F)C(F)(F)F,inactive
2,CCCCCc1cc(O)cc(O)c1,inactive
3,CCC(C)c1ccc(O)cc1 (centres undefined),inactive
4,COC(=O)c1sccc1S(=O)(=O)NC(=O)Nc1nc(C)nc(OC)n1,inactive
5,CCC(C)(C)c1ccc(O)cc1,inactive
6,COP(=O)(OC)OC,inactive
7,c1ccc(P(c2ccccc2)c2ccccc2)cc1,inactive
8,Cc1ccc2c(c1N)C(=O)c1ccccc1C2=O,inactive
9,N#CC(Br)Br,inactive
10,CCCCNC(=O)n1c(NC(=O)OC)nc2ccccc21,inactive
11,CCCCN(CC)c1c([N+](=O)[O-])cc(C(F)(F)F)cc1[N+](=O)[O-],inactive
12,C1=Cc2cccc3cccc1c23,inactive
13,Clc1nc(Cl)nc(Cl)n1,inactive
14,c1ccc(NNc2ccccc2)cc1,inactive
15,C=CC(=O)OCCO,inactive
16,c1ccc(N=Nc2ccccc2)cc1,inactive
17,CCCCC(CC)COC(=O)c1ccc(C(=O)OCC(CC)CCCC)c(C(=O)OCC(CC)CCCC)c1 (centres undefined),inactive
18,c1ccc(-c2cccc(-c3ccccc3)c2)cc1,inactive
19,CCN(CC)C(=O)SCc1ccc(Cl)cc1,inactive
